# Results published in PubChem BioAssay (EPA / NIEHS).
# Inconclusive results are not listed. Calls of active or inactive are those of the source. The calls were made as follows: active = hit-call score of the fitted dose curve at least 0.9, where 1 is the maximum; inconclusive = response in the unintended direction; inactive = score below 0.9.
# Assay: ATG_M_06_TRANS: Attagene TRANS-FACTORIAL HepG2 Assay for M06 Transcription Factor (Internal Marker) (AID 2282983)
# Conditions: HepG2 Attagene TRANS M06 internal marker reporter
# Protocol: ATG_TRANS is a cell-based, multiplexed-readout assay that uses HepG2, a human liver cell line, with measurements taken at 24 hours after chemical dosing in a 24-well plate.ATG_M_06_TRANS is one of 30 assay component(s) measured or calculated from the ATG_TRANS assay. It is designed to make measurements of mRNA induction, a form of inducible reporter, as detected with fluorescence intensity signals by Reverse transcription polymerase chain reaction (RT-PCR) and Capillary electrophoresis technology.Data from the assay component ATG_M_06_TRANS was analyzed into 1 assay endpoint. This assay endpoint, ATG_M_06_TRANS, was analyzed in the positive analysis fitting direction relative to DMSO as the negative control and baseline of activity. Using a type of inducible reporter, measures of mRNA for gain-of-signal activity can be used to understand the background control at the transcription factor-level as they relate to the gene . Furthermore, this assay endpoint can be referred to as a secondary readout, because this assay has produced multiple assay endpoints where this one serves a background control function. To generalize the intended target to other relatable targets, this assay endpoint is annotated to the background measurement intended target family, where the subfamily is internal marker.
# Human liver HepG2 cells are transiently transfected with multiple reporter transcription units (MRTUs) in 6-well plates using FuGene 6 reagent (Roche; 3 ml FuGene/1 mg DNA). The MRTU constructs are regulated by a cis-regulating element (promoter). […] A major difference between the CIS and TRANS system is that in CIS activities of endogenous TFs are measured, whereas the TRANS assay evaluates changes in activities of exogenous, chimeric NR-Gal4 proteins. […] At the end of 24 hour incubation, total RNA was isolated using TriZol reagent (Invitrogen). The isolated RNA is then reverse-transcribed using oligo(dT) primer and Mo-MLV reverse transcriptase (Invitrogen) with DNAse I (Ambion) treatment for 30 min. The one-tenth of the produced cDNA was amplified by PCR using Taq DNA polymerase (Invitrogen) and two reporter sequence-specific primers. The PCR products were fluorescently labeled by primer extension with 6-arboxyfluorescein (6-FAM) 5'-labeled reporter sequence-specific primer (2 min at 95 C, 20 s at 68 C and 10 min at 72 C) and these products were digested with 5U of HpaI (New England Biolabs) for 2h at 37 C. The fragments were purified using Qiaquick PCR columns (Qiagen), analyzed on an ABI 3130xL genetic analyzer (Applied Biosystems) with peak positions identified by using a set of X-rhodamine (ROX)-labeled MapMarker1000 molecular weight standards (BioVentures). The raw capillary electrophoresis data was processed using Attagraph software (Attagene).
row,Structure (SMILES),outcome
1,Cc1cc(C(C)(C)c2ccc(O)c(C)c2)ccc1O,inactive
2,C=C(C)[C@@H]1CC=C(C=O)CC1,inactive
3,CCCCC(CC)C(=O)Cl (stereo not given),inactive
4,CC(C)CP(=S)(S)CC(C)C,inactive
5,O=C(O)C1(c2ccc3c(c2)OC[C@H](Cc2ccc(-c4ccccc4)cc2)[C@H]3O)CCCC1,inactive
6,O=NN1CCOCC1,inactive
7,O=[N+]([O-])c1cc([As](=O)(O)O)ccc1O,inactive
8,CCNc1nc(NCC)nc(SC)n1,inactive
9,O=C(NC(=O)c1c(F)cccc1F)Nc1cc(Cl)c(Oc2ncc(C(F)(F)F)cc2Cl)c(Cl)c1,inactive
10,CCOC(=O)CC(=O)CCl,inactive
11,COC(=O)c1cc(Oc2ccc(Cl)cc2Cl)ccc1[N+](=O)[O-],inactive
12,O=c1[nH]c2ccccc2n1C1CCN(CCCC(c2ccc(F)cc2)c2ccc(F)cc2)CC1,inactive
13,c1ccc2c(c1)Oc1ccccc1O2,inactive
14,Brc1c(Br)c(Br)c(Oc2c(Br)c(Br)c(Br)c(Br)c2Br)c(Br)c1Br,inactive
15,CCOC(=O)CCN(SN(C)C(=O)Oc1cccc2c1OC(C)(C)C2)C(C)C,inactive
16,CCOc1cc(C=O)ccc1O,inactive
17,CNC(=O)N(C)c1nc2ccccc2s1,inactive
18,CCCCOP(=O)(CCCC)OCCCC,inactive
19,CN(C)C(=S)S,inactive
20,C=CCOC(F)(C(F)(F)F)C(F)(F)F,inactive

row,Structure (SMILES),outcome
1,Oc1ccc(Cc2ccc(O)cc2)cc1,inactive
2,O=c1oc2ccccc2c(O)c1C(CC(O)c1ccc(-c2ccc(Br)cc2)cc1)c1ccccc1 (stereo not given),inactive
3,O=C(O)COc1cc(Cl)c(Cl)cc1Cl,inactive
4,O=C(NC(=O)c1c(F)cccc1F)Nc1cc(Cl)c(F)c(Cl)c1F,inactive
5,c1cc[c]([Sb]([c]2ccccc2)[c]2ccccc2)cc1,inactive
6,CCOCn1c(-c2ccc(Cl)cc2)c(C#N)c(Br)c1C(F)(F)F,inactive
7,O=S1(=O)OC(c2cc(Br)c(O)c(Br)c2)(c2cc(Br)c(O)c(Br)c2)c2ccccc21,inactive
8,CCC[CH2][Sn]([Cl])([Cl])[CH2]CCC,inactive
9,C=CC(F)(C(F)(F)F)C(F)(F)C(F)(F)F (stereo not given),inactive
10,CC(=Cc1ccccc1)[N+](=O)[O-],inactive
11,Nc1ccc(-c2ccccc2)cc1,inactive
12,CC[N+](CC)(CC)CC,inactive
13,Nc1ccc(N)cc1,inactive
14,ClCCCCl,inactive
15,O=C(O)CC(O)(CC(=O)O)C(=O)O,inactive
16,O=C(N[C@H]1CN2CCC1CC2)c1ccc2c(c1)OCCO2,inactive
17,CC1CC(=O)O1 (stereo not given),inactive
18,BrCC(Br)c1ccccc1 (stereo not given),inactive
19,CC(C=O)Cc1ccc2c(c1)OCO2 (stereo not given),inactive
20,O=C(CCl)Nc1ccccc1,inactive
